In PubChem BioAssay:
“And” between values parts separate entries of the source, which are not always exact repeats. Identical values can stand only once. The source made the active and inactive calls.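 The calls were made as follows, unless noted: active = compounds whose cell count with miR-34 switched on is under 0.7 times the count with it off; inactive = the rest.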

Experiments:
[1] = stimulators of nuclear beta-catenin in C2C12, primary screen, imaging, WNT3A-conditioned medium, mouse C2C12, NPC library (AID 1117326; in the data active = nuclear beta-catenin stimulation mostly above about 4.2%, no sharp cut-off; inactive = mostly below about 10%; also: reference of the scale not given here); details: stronger effect = higher value
[2] = stimulators of insulin release from INS-1E, primary screen, cell-based, 5 mM glucose, NPC library (AID 1117329;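 active = compound raises insulin release from rat beta cells at 5 mM glucose, no numeric limit stated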; also: reference of the scale not given here); details: rat INS-1E insulin secretion, at 10 µM, stronger effect = higher value
[3] = growth inhibition of GSK3B-pretreated HCT116 cells – cell-based, CellTiter-Glo, 0.2 to 20 µM (AID 1117336;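 active = compounds lowering colon cancer cell viability after pretreatment blocking the GSK3B kinase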); details: HCT116 viability after GSK3B inhibitor, at 20 µM, stronger effect = higher value
[4] = inhibition of endothelial tube formation, primary screen, imaging, VEGF stimulated, CD31 staining, tube area, NPC library (AID 1117340;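 active = compound that reduces growth-factor-driven endothelial tube area in a mixed cell culture, no cutoff stated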); details: VEGF-stimulated ADSC/ECFC co-culture, at 10 µM, stronger effect = higher value
[5] = glucagon-like peptide 1 release enhancers, primary assay, NCI-H716 cell line, NPC library (AID 1117341;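 active = compound raises GLP1 secretion from the human gut endocrine cells, with no numeric limit stated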; also: reference of the scale not given here); details: NCI-H716 cells, at 10 µM, stronger effect = higher value
[6] = HCT116 colon cancer cell growth inhibition, primary screen, CellTiter-Glo luminescence, NPC library (AID 1117342;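 active = compounds that lower survival of HCT116 colon cancer cells in the luminescence readout, no numeric limit stated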); details: at 20 µM (top of the series)
[7] = CellTiter-Glo luminescent readout of SW480 viability loss, NPC library primary (AID 1117343;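 active = compounds that lower viability of the colon cancer cells in the luminescence readout, with no numeric limit stated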); details: CellTiter-Glo luminescence; at 20 µM (top of the series) unless noted
[8] = decreased DLD-1 cellular survival, CellTiter-Glo luminescent readout, NPC compound collection, primary HTS (AID 1117346;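 active = compounds that lower survival of DLD-1 colon cancer cells in the luminescence readout, no cutoff given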); details: DLD-1 viability, CellTiter-Glo luminescence; at 20 µM (top of the series)
[9] = sensitizers of A549 cells to miR-34 induction, primary screen, imaging, A549 dox-inducible miR-34, nuclei and caspase counts (AID 1347080); details: A549 miR-34 inducible, Hoechst nuclei count, 48 h
[10] = survival rescue of mitochondrial mutant cells in low glucose, primary screen, MELAS cybrids, Rieske KO mouse fibroblasts, CellTiter-Glo (AID 1508586;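 active = mean z-score across replicates of 1.96 or higher in either the MELAS or the Rieske mutant cell line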;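 also: z relative to plate mean and SD of compound and empty wells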)
[11] = phospholipid biosynthesis inhibitors in animal cells, primary screen, cell-based, LOPAC library, screen 4 (AID 1347384; call rule not given here); details: phospholipid biosynthesis inhibition screen, at 10 µM
[12] = viability rescue of complex I mutant cybrids, primary screen, cell-based, galactose medium, ATP luminescence (AID 1645843;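 active = z-score of at least 1.8 in each of two replicates, scored against plate mean and spread of sample wells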;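 also: positive z means more ATP and so rescue of galactose-driven cybrid death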); details: complex I mutant cybrid cells, 72 h, stronger effect = higher value
[13] = liver-stage malaria parasite growth inhibition, primary screen, cell-based, HepG2, luciferase luminescence, HepG2 viability (AID 624349; in the data active = parasite load remaining mostly below about 12%, no sharp cut-off; inactive = mostly above about 10%;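 also: 100% = mean of DMSO negative control wells on the same plate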); details: P. berghei liver stage in HepG2, luciferase luminescence, concentration not given here; parasite load remaining: stronger effect = lower value; viability: measured here: HepG2 viability without parasites
[14] = stronger effect = lower value, cell number ratio, induced over uninduced
[15] = measured here: relative caspase fold change +Dox/-Dox
[16] = measured here: total cells with miR-34 induction, stronger effect = lower value
[17] = measured here: total cells without miR-34 induction
[18] = MELAS cybrid survival, CellTiter-Glo 48 h, stronger effect = higher value
[19] = Rieske KO mouse fibroblast survival, CellTiter-Glo 72 h

SMILES	nuclear beta-catenin stimulation ([1]; at 10 µM)	nuclear beta-catenin stimulation ([1]; stimulation, at 2 µM) [%]	insulin secretion stimulation [2]	viability decrease [3]	tube area decrease [4]	GLP1 secretion stimulation [5]	inhibition of viability [6]	viability decrease (inhibition) [7]	viability decrease (inhibition) [8]	fold change [9, 14]	fold change [9, 15]	cell count [9, 16]	cell count [9, 17]	z-score [10, 18]	z-score [10, 19]	outcome [11]	z-score [12]	parasite load remaining [13]	viability [13]
CCCCCCCCCCCCCCCCO	-0.4% (inactive)	0.7	-0.5% (inactive)	-1.35% (inactive)	-0.9% (inactive)	-3.8% (inactive)	-2.3% (inactive)	21.5% (inactive)	5.6% (inactive)	0.9 (inactive)	0.439	8310	9230	-0.285 (inactive)	-0.121				
COc1cc(C=O)ccc1O	1.6% (inactive)	0.8	0.7% (inactive)	1.37% (inactive)	1.2% (inactive)	0.6% (inactive)	-10.3% (inactive)	49.1% (inactive)	3.27% (inactive)	0.931 (inactive)	0.545	7990	8590	-0.504 (inactive)	-0.136				
N[C@@H](COP(=O)(O)O)C(=O)O	0.6% (inactive)	14.5	2% (inactive)	-15.2% (inactive)	-20.7% (inactive)	-1% (inactive)	0% (inactive)	-26.4% (inactive)	-5.8% (inactive)	1.04 (inactive) and 0.898 (inactive)	1.02 and 0.718	10100 and 7700	9680 and 8570			inactive	0.485 (inactive)		
O=C(O)CP(=O)(O)O	4.8% (inactive)	3.8	0.7% (inactive)	-14.8% (inactive)	-4.7% (inactive)	0.3% (inactive)	-1.37% (inactive)	10.9% (inactive)	-7.2% (inactive)	0.969 (inactive)	1.06	9620	9930			inactive	1.15 (inactive)		
O=C1NC(=O)[C@@]2(CCOc3ccc(F)cc32)N1	-1.1% (inactive)	0.6	1.1% (inactive)	-5.9% (inactive)	-2.4% (inactive)	0% (inactive)	4.6% (inactive)	-5.9% (inactive)	-7.9% (inactive)	0.973 (inactive)	1.69	9980	10300			inactive	0.695 (inactive)		
CCCCCCCCCCCCCCC[C@H](O)[C@@H](N)CO	43.1% (active)	1.5	1% (inactive)	72.1% (active)	17.5% (inactive)	7.7% (inactive)	69.8% (active)	143% (active)	104% (active)	0.915 (inactive)	1.42	5120	5600						
NC1[C@H]2CN(c3nc4c(cc3F)c(=O)c(C(=O)O)cn4-c3ccc(F)cc3F)C[C@@H]12 (stereo not given in full)	-0.6% (inactive)	0.5	17.5% (inactive)	64.3% (active)	26.1% (inactive)	-0.1% (inactive)	58.4% (active)	82.9% (active)	58.6% (active)	1.35 (inactive)	1.08	3150	2330			inactive	2.21 (active)		
C[N+](C)(C)CCOC(=O)CCC(=O)OCC[N+](C)(C)C	0.2% (inactive)	1.4	0.95% (inactive)	14% (inactive)	-17.3% (inactive)	3.2% (inactive)	3.4% (inactive)	-16.3% (inactive)	3.4% (inactive)	0.999 (inactive) and 0.895 (inactive)	1.13 and 1.62	9370 and 9270	9380 and 10400	-0.659 (inactive)	-1.43	inactive	0.34 (inactive) and -0.11 (inactive)	28% (inactive)	74.5%
CC(=O)Oc1cc(C(F)(F)F)ccc1C(=O)O	-0.6% (inactive)	-0.8	2.8% (inactive)	-12.2% (inactive)	-1.7% (inactive)	-6.4% (inactive)	16.4% (inactive)	8.4% (inactive)	5.4% (inactive)	0.83 (inactive) and 0.986 (inactive)	1.45 and 0.716	8780 and 8310	10600 and 8430	-0.0694 (inactive) and 0.0403 (inactive)	-0.153 and -0.0623	inactive		140% (inactive) and 78.8% (inactive)	117% and 74.8%
CCN(CC)CCCN(c1ccccc1)C1Cc2ccccc2C1	-1.7% (inactive)	-1.3	32.5% (active)	33.8% (inactive)	22.2% (inactive)	-4.5% (inactive)	50.6% (active)	53.5% (active)	32.5% (inactive)	1.07 (inactive)	1.01	8050	7530			inactive	-1.11 (inactive)		
C[C@]12CCC(=O)C=C1CC[C@@H]1[C@@H]2CC[C@@]2(C)[C@H]1CC[C@]2(O)C(=O)CO	0.3% (inactive)	-0.1	-1.7% (inactive)	-3.9% (inactive)	5.4% (inactive)	1.1% (inactive)	25.1% (inactive)	12.3% (inactive)	-6.8% (inactive)	1 (inactive)	0.913	8610	8590			inactive	0.435 (inactive)		
